According to PubChem BioAssay AID1159580 (chemical genetic matrix, 2015):
About 2,000 (36%) of roughly 5,500 compounds were called active. Another 18% or so got no clear call; they are omitted. Rule as the data show it: active = normalized growth mostly below about 0.91 (no sharp cut-off); inconclusive = no clear call, values can overlap the other calls; inactive = mostly above about 0.92. This is one part of the list.

Assay: chemical genetic growth profiling, strain panel (AID 1159580);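 also: tested at 20 µM; growth read once vehicle control cultures reached saturation at 30 °C; 1 = growth at the plate median or of vehicle wells; lower values mean less growth of the strain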
Conditions: growth OD
[1] = S. cerevisiae deletion strains, locus YGR078C, strain PAC10, active compounds read low
[2] = S. cerevisiae deletion strains, locus YJR075W, strain HOC1, active compounds read low
[3] = S. cerevisiae deletion strains, locus YNL153C, strain GIM3, active compounds read low
[4] = S. cerevisiae deletion strains, locus YPL241C, strain CIN2, active compounds read low

Measured: normalized growth

COc1cc2c(cc1OC)-c1cc(=Nc3c(C)cc(C)cc3C)n(C)c(=O)n1CC2
inactive: S. cerevisiae deletion strains, locus YAL040C, strain CLN3, active compounds read low 0.995 | S. cerevisiae deletion strains, locus YCL061C, strain MRC1 (second series), active compounds read low 0.998 | S. cerevisiae deletion strains, locus YDR363W, strain ESC2, active compounds read low 1 | S. cerevisiae deletion strains, locus YER002W, strain NOP16, active compounds read low 1.02 | [1] 1.01 | [2] 0.97 | S. cerevisiae deletion strains, locus YMR307W, strain GAS1, active compounds read low 0.998 | [3] 0.999 | S. cerevisiae deletion strains, locus YNL175C, strain NOP13, active compounds read low 0.996 | S. cerevisiae deletion strains, locus YNL197C, strain WHI3, active compounds read low 1.01 | S. cerevisiae deletion strains, locus YNL224C, strain SQS1, active compounds read low 1.01 | S. cerevisiae deletion strains, locus YOR083W, strain WHI5 (second series), active compounds read low 1.02 | [4] 0.993

c1cc(C2CCCCC2)ccc1C1CCCCC1
inactive: S. cerevisiae deletion strains, locus YAL013W, strain DEP1, active compounds read low 1.01 | S. cerevisiae deletion strains, locus YBR229C, strain ROT2, active compounds read low 1 | S. cerevisiae deletion strains, locus YCL061C, strain MRC1, active compounds read low 0.965 | S. cerevisiae deletion strains, locus YDL101C, strain DUN1, active compounds read low 0.968 | S. cerevisiae deletion strains, locus YDR150W, strain NUM1, active compounds read low 0.958 | S. cerevisiae deletion strains, locus YEL061C, strain CIN8, active compounds read low 1.01 | [1] 0.982 | S. cerevisiae deletion strains, locus YHR030C, strain SLT2, active compounds read low 0.878 | S. cerevisiae deletion strains, locus YHR087W, strain rtc3, active compounds read low 1.04 | S. cerevisiae deletion strains, locus YJR043C, strain POL32, active compounds read low 1 | [2] 1.03 | S. cerevisiae deletion strains, locus YLR039C, strain RIC1, active compounds read low 1.05 | S. cerevisiae deletion strains, locus YLR058C, strain SHM2 (second series), active compounds read low 1.02 | S. cerevisiae deletion strains, locus YLR085C, strain ARP6, active compounds read low 1.04 | S. cerevisiae deletion strains, locus YLR262C, strain YPT6, active compounds read low 1.04 | S. cerevisiae deletion strains, locus YML094W, strain GIM5, active compounds read low 1.02 | S. cerevisiae deletion strains, locus YMR219W, strain ESC1, active compounds read low 1.04 | S. cerevisiae deletion strains, locus YMR263W, strain SAP30, active compounds read low 1 | [3] 0.983 | S. cerevisiae deletion strains, locus YNL298W, strain CLA4 (second series), active compounds read low 0.987 | S. cerevisiae deletion strains, locus YNL322C, strain KRE1, active compounds read low 1.01 | S. cerevisiae deletion strains, locus YNR030W, strain Alg12, active compounds read low 0.967 | S. cerevisiae deletion strains, locus YOL006C, strain TOP1, active compounds read low 0.893 | S. cerevisiae deletion strains, locus YPL055C, strain LGE1, active compounds read low 1.05 | [4] 1 | S. cerevisiae deletion strains, locus YPR135W, strain CTF4, active compounds read low 1.05 | S. cerevisiae strains, strain wild type, active compounds read low 0.973
